Reference: the supplement of paper PMC10849652
The full data set covers some 7,900 targets. This sample favours those with a hit. About 0.6% of all pairs of compound and target were hits.

What was measured:
Test in all cases: log2 fold change, soluble protein after heating vs DMSO (PISA); higher = thermal stabilisation; K562 cells, 10 uM, 30 min; active = over 0.2 and 3.5 SD of the protein, either way, in both replicates (recomputed)
IRAK-1-4 Inhibitor I = compound: C1COCCN1CCN2C3=CC=CC=C3N=C2NC(=O)C4=CC(=CC=C4)[N+](=O)[O-] [IRAK-1-4 Inhibitor I]
In short: (§1)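 K562 cells at 2×10^6 cells/mL were given 10 μM compound for 30 min. Aliquots then went through 3 min of heating across 48°C-58°C, were pooled, and were extracted in PBS with 0.5% NP-40 at 4°C, and the supernatant after 21,000xg for 90 min was quantified by TMTpro 16plex LC-MS/MS with channel sums equalised. Thermal stability relative to control samples, from duplicates, is given as log2 fold change.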

ibrutinib = compound: C=CC(=O)N1CCC[C@@H](n2nc(-c3ccc(Oc4ccccc4)cc3)c3c(N)ncnc32)C1 [ibrutinib]
In short: as §1

[1] = compound: CC(=O)c1cnc2ccc(-c3cc(Cl)c(O)c(Cl)c3)nc2c1N[C@H]1CC[C@H](CN(C)C)CC1
In short: as §1

ralimetinib = compound: CC(C)(C)Cn1c(N)nc2ccc(-c3[nH]c(C(C)(C)C)nc3-c3ccc(F)cc3)nc21 [ralimetinib]
In short: as §1

[2] = compound: CC(C)(O)CC(=O)NCCn1ccc2ncnc(Nc3ccc(Oc4cccc(C(F)(F)F)c4)c(Cl)c3)c21
In short: as §1

[3] = compound: CC(C)C1=C2N=C(C=C(N2N=C1)NCC3=CC=CC=C3)NCCCCCCN
In short: as §1

[4] = compound: CC(C)C[C@@H](C=O)NC(=O)[C@H](CC(C)C)NC(=O)[C@H](CC(C)C)NC(=O)OCc1ccccc1
In short: as §1

pinometostat = compound: CC(C)N(C[C@H]1O[C@@H](n2cnc3c(N)ncnc32)[C@H](O)[C@@H]1O)[C@H]1C[C@@H](CCc2nc3cc(C(C)(C)C)ccc3[nH]2)C1 [pinometostat]
In short: as §1

[5] = compound: CC1=C(C(CC(=O)N1)C2=CC=C(C=C2)C(F)(F)F)C(=O)NC3=C(C=C4C(=C3)C=NN4)F
In short: as §1

[6] = compound: CC1=C(C2=C(C=C1)C(=O)C3=CC=CC=C3N2CCCN)C
In short: as §1

[7] = compound: CC1=C(C=C(C=C1)NC(=O)C2=CC(=CC=C2)C(C)(C)C#N)NC3=CC4=C(C=C3)N=CN(C4=O)C
In short: as §1

[8] = compound: CC1=C(C=C(C=C1)NC(=O)C2=CC(=CC=C2)N(C)C)NC(=O)C3=CC=C(C=C3)O
In short: as §1

[9] = compound: CC1=CC=C(C=C1)SC2=C3C=C(SC3=CN=C2)C(=O)N
In short: as §1

[10] = compound: CC1=NC(=CC=C1)C2=C(N=C(N2)C(C)(C)C)C3=CC4=NC=CN=C4C=C3
In short: as §1

Nexturastat A = compound: CCCCN(Cc1ccc(C(=O)NO)cc1)C(=O)Nc1ccccc1 [Nexturastat A]
In short: as §1

vemurafenib = compound: CCCS(=O)(=O)Nc1ccc(F)c(C(=O)c2c[nH]c3ncc(-c4ccc(Cl)cc4)cc23)c1F [vemurafenib]
In short: as §1

[11] = compound: CCCS(=O)(=O)Nc1ccc(F)c(C(=O)c2c[nH]c3ncc(Cl)cc23)c1F
In short: as §1

[12] = compound: CCCc1cc(C)[nH]c(=O)c1CNC(=O)c1cc(-c2ccnc(N3CCN(C)CC3)c2)cc2c1cnn2C(C)C
In short: as §1

givinostat = compound: CCN(CC)Cc1ccc2cc(COC(=O)Nc3ccc(C(=O)NO)cc3)ccc2c1 [givinostat]
In short: as §1

barasertib = compound: CCN(CCCOc1ccc2c(Nc3cc(CC(=O)Nc4cccc(F)c4)[nH]n3)ncnc2c1)CCOP(=O)(O)O [barasertib]
In short: as §1

Measured: log2 fold change

UHRF1BP1 (UniProt Q6BDS2)
active: [3] 0.258
inactive: IRAK-1-4 Inhibitor I 0.007 | ibrutinib 0.023 | [1] -0.034 | ralimetinib -0.067 | [2] 0.097 | [4] 0.03 | pinometostat 0.006 | [5] 0.001 | [6] 0.029 | [7] -0.068 | [8] -0.039 | [9] -0.012 | [10] -0.011 | Nexturastat A 0.043 | vemurafenib -0.035 | [11] -0.043 | [12] -0.022 | givinostat -0.012 | barasertib -0.009

TTC4 (UniProt O95801)
Sequence of UniProt O95801 (O95801 whole entry, looked up): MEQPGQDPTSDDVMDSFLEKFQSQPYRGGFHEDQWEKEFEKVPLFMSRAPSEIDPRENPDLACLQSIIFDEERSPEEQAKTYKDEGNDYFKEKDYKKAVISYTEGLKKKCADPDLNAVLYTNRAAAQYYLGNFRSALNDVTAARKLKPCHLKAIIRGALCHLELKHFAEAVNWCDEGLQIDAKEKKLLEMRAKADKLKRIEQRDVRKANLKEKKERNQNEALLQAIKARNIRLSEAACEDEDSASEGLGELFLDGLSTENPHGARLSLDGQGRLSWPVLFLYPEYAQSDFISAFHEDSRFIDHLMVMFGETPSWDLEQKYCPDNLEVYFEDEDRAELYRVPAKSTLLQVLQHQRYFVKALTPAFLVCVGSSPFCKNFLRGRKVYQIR
inactive: IRAK-1-4 Inhibitor I -0.058 | ibrutinib -0.031 | [1] -0.052 | ralimetinib 0.168 | [2] -0.072 | [3] -0.119 | [4] 0.024 | pinometostat -0.015 | [5] -0.001 | [6] 0 | [7] 0.051 | [8] -0.066 | [9] 0.032 | [10] 0.046 | Nexturastat A 0.052 | vemurafenib 0.059 | [11] 0.106 | [12] 0.013 | givinostat -0.015 | barasertib 0.072

TRIM4 (UniProt Q9C037)
Sequence of UniProt Q9C037 (Q9C037 whole entry, looked up): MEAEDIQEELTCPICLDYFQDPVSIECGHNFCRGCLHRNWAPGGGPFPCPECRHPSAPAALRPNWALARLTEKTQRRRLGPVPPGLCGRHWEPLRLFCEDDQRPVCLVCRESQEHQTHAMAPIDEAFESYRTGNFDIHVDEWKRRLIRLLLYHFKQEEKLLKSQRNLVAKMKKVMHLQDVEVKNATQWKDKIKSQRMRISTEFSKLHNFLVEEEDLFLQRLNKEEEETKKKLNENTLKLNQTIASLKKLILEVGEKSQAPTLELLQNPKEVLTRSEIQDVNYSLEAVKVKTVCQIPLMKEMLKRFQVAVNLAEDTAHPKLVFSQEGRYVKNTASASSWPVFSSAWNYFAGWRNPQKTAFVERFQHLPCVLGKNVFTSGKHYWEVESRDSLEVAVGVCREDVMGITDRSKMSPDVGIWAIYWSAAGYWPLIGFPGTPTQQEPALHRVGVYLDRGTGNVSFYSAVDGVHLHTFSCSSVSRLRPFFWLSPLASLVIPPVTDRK
inactive: IRAK-1-4 Inhibitor I -0.157 | ibrutinib 0.173 | [1] -0.063 | ralimetinib 0.023 | [2] -0.183 | [3] -0.078 | [4] -0.013 | pinometostat 0.173 | [5] -0.023 | [6] 0.089 | [7] -0.031 | [8] 0.023 | [9] -0.029 | [10] -0.076 | Nexturastat A 0.1 | vemurafenib -0.297 | [11] -0.041 | [12] 0.046 | givinostat -0.086 | barasertib 0.011

VTI1B (UniProt Q9UEU0)
Sequence of UniProt Q9UEU0 (Q9UEU0 whole entry, looked up): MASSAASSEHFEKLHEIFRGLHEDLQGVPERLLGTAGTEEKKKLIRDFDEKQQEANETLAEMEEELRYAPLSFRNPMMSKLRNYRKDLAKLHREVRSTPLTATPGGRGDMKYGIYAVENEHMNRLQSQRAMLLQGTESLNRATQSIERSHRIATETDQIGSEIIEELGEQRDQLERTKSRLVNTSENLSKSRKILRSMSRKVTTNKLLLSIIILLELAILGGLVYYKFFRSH
inactive: IRAK-1-4 Inhibitor I -0.074 | ibrutinib 0.027 | [1] -0.033 | ralimetinib -0.081 | [2] 0.08 | [4] 0.002 | pinometostat -0.057 | [5] -0.001 | [6] 0.012 | [7] -0.038 | [8] 0.006 | [9] -0.008 | [10] -0.014 | Nexturastat A 0.036 | vemurafenib -0.03 | [11] 0.009 | [12] -0.034 | givinostat -0.04 | barasertib -0.007
active: [3] -0.261

TMEM263 (UniProt Q8WUH6)
active: [3] -1.03
inactive: IRAK-1-4 Inhibitor I 0.083 | ibrutinib 0 | [1] 0.026 | ralimetinib -0.092 | [2] -0.303 | [4] 0.029 | pinometostat 0.001 | [5] 0.092 | [6] 0.037 | [7] -0.009 | [8] -0.015 | [9] 0.117 | [10] 0.059 | Nexturastat A -0.02 | vemurafenib -0.051 | [11] 0.128 | [12] -0.138 | givinostat -0.015 | barasertib 0.054

XPNPEP1 isoform 3 (UniProt Q9NQW7)
Sequence of UniProt Q9NQW7 (Q9NQW7 whole entry, looked up): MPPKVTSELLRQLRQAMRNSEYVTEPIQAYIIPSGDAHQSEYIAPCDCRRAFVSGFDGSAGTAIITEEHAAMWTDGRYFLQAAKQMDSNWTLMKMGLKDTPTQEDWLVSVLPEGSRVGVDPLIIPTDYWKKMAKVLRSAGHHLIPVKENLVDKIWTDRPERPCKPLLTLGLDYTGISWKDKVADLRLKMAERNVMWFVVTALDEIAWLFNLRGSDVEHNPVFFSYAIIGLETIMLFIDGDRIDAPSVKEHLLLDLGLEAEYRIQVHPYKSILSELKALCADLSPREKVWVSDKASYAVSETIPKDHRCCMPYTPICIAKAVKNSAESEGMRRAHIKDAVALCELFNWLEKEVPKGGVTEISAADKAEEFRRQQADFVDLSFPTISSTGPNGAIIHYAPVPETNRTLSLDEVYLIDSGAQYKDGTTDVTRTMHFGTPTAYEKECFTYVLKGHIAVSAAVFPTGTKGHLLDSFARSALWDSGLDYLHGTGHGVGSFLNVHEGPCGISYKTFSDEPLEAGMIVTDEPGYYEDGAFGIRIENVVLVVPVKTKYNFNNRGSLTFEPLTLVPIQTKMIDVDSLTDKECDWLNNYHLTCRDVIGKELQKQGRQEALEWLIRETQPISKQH
inactive: IRAK-1-4 Inhibitor I 0.07 | ibrutinib -0.002 | [1] -0.011 | ralimetinib -0.03 | [2] -0.016 | [3] -0.135 | [4] -0.073 | pinometostat -0.006 | [5] -0.014 | [6] 0.045 | [7] 0.014 | [8] -0.024 | [9] 0.023 | [10] 0.036 | Nexturastat A -0.014 | vemurafenib 0 | [11] 0.021 | [12] -0.01 | givinostat 0.042 | barasertib 0.016

USP34 (UniProt Q70CQ2)
inactive: IRAK-1-4 Inhibitor I 0.005 | ibrutinib -0.091 | [1] -0.033 | ralimetinib -0.017 | [2] -0.14 | [3] -0.114 | [4] -0.016 | pinometostat 0.079 | [5] -0.04 | [6] -0.176 | [7] -0.02 | [8] -0.094 | [9] 0.077 | [10] 0 | Nexturastat A -0.12 | vemurafenib 0.08 | [11] 0.032 | [12] 0.052 | givinostat 0.094 | barasertib 0.069

UBAP1 isoform 4 (UniProt Q9NZ09)
inactive: IRAK-1-4 Inhibitor I -0.058 | ibrutinib 0.07 | [1] -0.001 | ralimetinib -0.024 | [2] -0.044 | [3] -0.087 | [4] 0.107 | pinometostat 0.018 | [5] 0.184 | [6] -0.112 | [7] 0.082 | [8] -0.002 | [9] 0.135 | [10] -0.015 | Nexturastat A -0.049 | vemurafenib 0.005 | [11] 0.159 | [12] 0.018 | givinostat 0.13 | barasertib 0.033

WDR41 (UniProt Q9HAD4)
Sequence of UniProt Q9HAD4 (Q9HAD4 whole entry, looked up): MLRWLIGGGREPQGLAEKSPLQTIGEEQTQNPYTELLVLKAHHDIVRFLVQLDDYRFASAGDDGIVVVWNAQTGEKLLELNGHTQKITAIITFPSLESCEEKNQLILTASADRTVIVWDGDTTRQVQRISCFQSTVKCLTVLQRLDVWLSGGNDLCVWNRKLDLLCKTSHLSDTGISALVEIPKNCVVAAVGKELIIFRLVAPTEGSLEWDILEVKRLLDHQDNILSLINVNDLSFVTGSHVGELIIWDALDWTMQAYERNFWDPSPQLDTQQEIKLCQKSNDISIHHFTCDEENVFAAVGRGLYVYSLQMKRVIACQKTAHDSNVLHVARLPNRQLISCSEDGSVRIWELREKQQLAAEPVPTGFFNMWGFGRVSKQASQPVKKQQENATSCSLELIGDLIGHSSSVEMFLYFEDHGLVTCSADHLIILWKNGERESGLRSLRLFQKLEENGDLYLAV
inactive: IRAK-1-4 Inhibitor I -0.024 | ibrutinib -0.022 | [1] -0.023 | ralimetinib -0.036 | [2] -0.077 | [4] -0.026 | pinometostat 0.012 | [5] 0.127 | [6] -0.001 | [7] 0.044 | [8] 0 | [9] -0.007 | [10] 0.001 | Nexturastat A 0.002 | vemurafenib 0.008 | [11] 0.036 | [12] -0.011 | givinostat -0.04 | barasertib 0.033
active: [3] -0.271

UBE3D (UniProt Q7Z6J8)
Sequence of UniProt Q7Z6J8 (Q7Z6J8 whole entry, looked up): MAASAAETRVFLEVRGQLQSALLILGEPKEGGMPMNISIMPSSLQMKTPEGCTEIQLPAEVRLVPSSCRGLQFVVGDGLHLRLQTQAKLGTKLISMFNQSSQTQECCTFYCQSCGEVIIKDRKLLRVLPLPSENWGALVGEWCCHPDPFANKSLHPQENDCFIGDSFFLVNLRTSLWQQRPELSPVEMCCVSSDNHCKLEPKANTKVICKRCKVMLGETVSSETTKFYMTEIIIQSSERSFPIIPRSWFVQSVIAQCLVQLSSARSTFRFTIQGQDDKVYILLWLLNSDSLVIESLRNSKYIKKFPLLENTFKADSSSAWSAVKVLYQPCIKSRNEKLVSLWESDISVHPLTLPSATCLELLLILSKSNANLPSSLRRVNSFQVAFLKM
inactive: IRAK-1-4 Inhibitor I 0.029 | ibrutinib 0.047 | [1] 0.026 | ralimetinib 0.015 | [2] 0.088 | [3] 0.011 | [4] -0.061 | pinometostat -0.012 | [5] -0.045 | [6] 0.051 | [7] -0.036 | [8] 0.036 | [9] -0.049 | [10] 0.01 | Nexturastat A -0.016 | vemurafenib 0.014 | [11] 0.04 | [12] 0.006 | givinostat -0.075 | barasertib 0.018

USP25 isoform 3 (UniProt Q9UHP3)
Sequence of UniProt Q9UHP3 (Q9UHP3 whole entry, looked up): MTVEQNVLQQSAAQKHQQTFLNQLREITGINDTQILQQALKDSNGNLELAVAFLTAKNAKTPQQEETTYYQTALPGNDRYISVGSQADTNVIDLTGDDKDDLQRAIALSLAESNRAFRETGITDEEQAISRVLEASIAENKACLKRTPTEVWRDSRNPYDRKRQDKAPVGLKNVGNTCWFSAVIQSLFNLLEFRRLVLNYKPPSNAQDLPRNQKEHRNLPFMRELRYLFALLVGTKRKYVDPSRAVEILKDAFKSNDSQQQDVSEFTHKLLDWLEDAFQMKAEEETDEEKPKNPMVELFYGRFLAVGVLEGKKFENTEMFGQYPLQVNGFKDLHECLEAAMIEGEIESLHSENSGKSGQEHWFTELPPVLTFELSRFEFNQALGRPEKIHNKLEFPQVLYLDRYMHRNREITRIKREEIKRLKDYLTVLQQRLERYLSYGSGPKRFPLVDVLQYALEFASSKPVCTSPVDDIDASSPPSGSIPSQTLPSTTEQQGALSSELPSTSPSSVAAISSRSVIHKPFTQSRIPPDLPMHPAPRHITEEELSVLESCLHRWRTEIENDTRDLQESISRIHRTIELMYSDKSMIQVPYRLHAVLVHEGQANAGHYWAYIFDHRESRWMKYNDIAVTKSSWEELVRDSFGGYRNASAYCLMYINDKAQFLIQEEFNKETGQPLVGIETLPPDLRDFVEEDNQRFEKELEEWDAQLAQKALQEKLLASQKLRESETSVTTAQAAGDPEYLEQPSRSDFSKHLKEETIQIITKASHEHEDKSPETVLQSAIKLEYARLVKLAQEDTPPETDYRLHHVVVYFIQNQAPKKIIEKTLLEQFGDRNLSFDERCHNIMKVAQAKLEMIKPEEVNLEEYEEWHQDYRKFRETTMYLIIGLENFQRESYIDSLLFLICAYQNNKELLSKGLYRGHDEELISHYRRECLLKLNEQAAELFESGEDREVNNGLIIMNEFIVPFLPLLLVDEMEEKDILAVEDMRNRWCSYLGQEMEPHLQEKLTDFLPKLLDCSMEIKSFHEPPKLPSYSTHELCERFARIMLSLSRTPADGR
inactive: IRAK-1-4 Inhibitor I 0.002 | ibrutinib -0.002 | [1] -0.019 | ralimetinib -0.027 | [2] 0.015 | [3] 0.001 | [4] 0.052 | pinometostat 0.001 | [5] 0.043 | [6] 0.002 | [7] 0.004 | [8] 0.008 | [9] -0.009 | [10] 0.045 | Nexturastat A -0.029 | vemurafenib 0.04 | [11] 0.027 | [12] 0.024 | givinostat 0.015 | barasertib 0.02

TTI1 (UniProt O43156)
Sequence of UniProt O43156 (O43156 whole entry, looked up): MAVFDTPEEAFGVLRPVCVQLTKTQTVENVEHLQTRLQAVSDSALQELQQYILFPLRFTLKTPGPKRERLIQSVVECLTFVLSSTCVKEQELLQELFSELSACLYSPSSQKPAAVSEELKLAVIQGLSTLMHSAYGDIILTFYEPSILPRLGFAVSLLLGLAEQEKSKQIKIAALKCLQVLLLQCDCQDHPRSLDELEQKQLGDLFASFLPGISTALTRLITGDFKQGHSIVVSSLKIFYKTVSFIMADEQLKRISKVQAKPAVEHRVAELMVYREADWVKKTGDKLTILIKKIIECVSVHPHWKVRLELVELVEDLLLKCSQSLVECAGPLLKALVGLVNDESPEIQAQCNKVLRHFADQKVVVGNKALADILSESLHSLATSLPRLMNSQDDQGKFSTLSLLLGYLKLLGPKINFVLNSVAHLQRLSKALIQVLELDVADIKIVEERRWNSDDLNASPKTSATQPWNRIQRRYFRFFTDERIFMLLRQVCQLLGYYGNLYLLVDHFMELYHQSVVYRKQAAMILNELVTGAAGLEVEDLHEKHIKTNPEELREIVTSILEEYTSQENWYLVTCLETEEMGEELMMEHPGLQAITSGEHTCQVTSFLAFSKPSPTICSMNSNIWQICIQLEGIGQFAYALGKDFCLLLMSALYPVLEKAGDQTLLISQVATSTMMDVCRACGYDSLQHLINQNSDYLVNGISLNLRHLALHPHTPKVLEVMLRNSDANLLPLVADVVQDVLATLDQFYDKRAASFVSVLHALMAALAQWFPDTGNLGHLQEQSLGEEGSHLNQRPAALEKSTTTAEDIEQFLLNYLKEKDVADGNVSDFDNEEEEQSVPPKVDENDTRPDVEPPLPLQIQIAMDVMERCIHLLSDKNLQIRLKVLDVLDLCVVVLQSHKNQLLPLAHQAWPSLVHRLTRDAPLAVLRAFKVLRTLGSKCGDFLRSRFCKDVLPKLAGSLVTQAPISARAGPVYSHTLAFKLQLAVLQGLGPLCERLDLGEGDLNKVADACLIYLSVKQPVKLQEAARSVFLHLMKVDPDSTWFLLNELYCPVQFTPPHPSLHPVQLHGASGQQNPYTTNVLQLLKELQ
inactive: IRAK-1-4 Inhibitor I -0.012 | ibrutinib 0.009 | [1] -0.065 | ralimetinib 0.1 | [2] -0.113 | [3] -0.059 | [4] 0.016 | pinometostat 0.13 | [5] -0.011 | [6] 0.074 | [7] 0.147 | [8] -0.027 | [9] 0.086 | [10] -0.026 | Nexturastat A 0.02 | vemurafenib 0.082 | [11] 0.095 | [12] -0.016 | givinostat 0.135 | barasertib 0.068

TNFRSF10A (UniProt O00220)
inactive: IRAK-1-4 Inhibitor I 0.002 | ibrutinib 0.034 | [1] -0.064 | ralimetinib -0.072 | [2] -0.073 | [3] 0.043 | [4] 0.078 | pinometostat -0.002 | [5] -0.003 | [6] 0.021 | [7] 0.006 | [8] 0.035 | [9] 0.016 | [10] -0.015 | Nexturastat A 0.089 | vemurafenib -0.073 | [11] -0.044 | [12] 0.004 | givinostat -0.042 | barasertib 0.016

TMEM161A (UniProt Q9NX61)
active: [3] -0.395
inactive: IRAK-1-4 Inhibitor I 0.03 | ibrutinib -0.015 | [1] 0.045 | ralimetinib -0.059 | [2] -0.17 | [4] -0.045 | pinometostat 0.121 | [5] -0.076 | [6] 0.071 | [7] -0.045 | [8] 0.12 | [9] 0.014 | [10] -0.012 | Nexturastat A -0.059 | vemurafenib 0.045 | [11] 0.225 | [12] -0.048 | givinostat 0.024 | barasertib -0.017

TRAPPC8 (UniProt Q9Y2L5)
inactive: IRAK-1-4 Inhibitor I -0.02 | ibrutinib 0.015 | [1] -0.02 | ralimetinib 0.011 | [2] -0.056 | [3] -0.071 | [4] 0.044 | pinometostat 0.072 | [5] 0.002 | [6] 0.003 | [7] 0.079 | [8] -0.036 | [9] -0.009 | [10] -0.022 | Nexturastat A 0.024 | vemurafenib 0.026 | [11] 0.066 | [12] 0.012 | givinostat 0.066 | barasertib 0.033

TPM2 (UniProt P07951)
Sequence of UniProt P07951 (P07951 whole entry, looked up): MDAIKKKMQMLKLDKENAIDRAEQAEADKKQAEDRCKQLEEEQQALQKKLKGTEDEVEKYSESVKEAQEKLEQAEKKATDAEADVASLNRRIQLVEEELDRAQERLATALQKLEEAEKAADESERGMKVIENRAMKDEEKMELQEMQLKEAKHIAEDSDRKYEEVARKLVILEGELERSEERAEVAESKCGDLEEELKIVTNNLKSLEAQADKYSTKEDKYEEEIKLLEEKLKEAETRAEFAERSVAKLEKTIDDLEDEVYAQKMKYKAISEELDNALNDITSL
inactive: IRAK-1-4 Inhibitor I 0.013 | ibrutinib -0.018 | [1] 0.027 | ralimetinib 0.059 | [2] -0.053 | [3] 0.037 | [4] -0.163 | pinometostat -0.1 | [5] 0.079 | [6] -0.103 | [7] 0.048 | [8] -0.019 | [9] -0.047 | [10] 0.212 | Nexturastat A -0.138 | vemurafenib 0.03 | [11] 0.001 | [12] 0.405 | givinostat -0.011 | barasertib 0.04
